uPA surface inh = cell surface uPA generation inhibition; Potency, µM (series often up to 38.3 µM), without a hit: top-dose activity change, negative = inhibition, most hits filed as inhibitors; cell surface uPA generation assay, qHTS; 330,000 tested, 0.31% active; active = well fitted inhibition curve with a large enough effect; inconclusive = small, poorly fitted or top-dose-only effect; inactive = no such curve, though single readings can be large or run the other way; tested in mouse RAW 264.7 cells; also: potency is read from the fitted curve at half-maximal effect; % is scaled to controls: 0 for no effect and ±100 for the full control effect; nearly all actives have a fitted effect of over 55% in size
PLK1 PBD inh = PLK1 (human) polo-box domain binding inhibition; AID 720504; Potency, µM, for the others: max response, negative = inhibition, actives largely listed as inhibitors; Plk1 PBD binding of FITC phosphopeptide, fluorescence polarization; P53350; 360,000 tested, 2.8% active; also: potency is read from the fitted curve at half-maximal effect; series mostly up to about 57 µM; % is scaled to controls: 0 for no effect and ±100 for the full control effect; nearly all actives have a fitted effect of over 65% in size
TSHR antagonist = antagonists of human thyroid stimulating hormone receptor. AID 504810. TSHR-expressing cells, TSH-stimulated cAMP HTRF, 2 h; hits give low values. activity change, negative = inhibition, % at 11.5 µM. 330,000 tested, 0.2% active;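 active = activity change below a set negative limit, meaning inhibition stronger than a set level, cut at about -70% in these data; inconclusive = activity change between two set negative limits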; also: % is scaled to controls: 0 for no effect and ±100 for the full control effect
Target sequence (P16473 whole entry, looked up): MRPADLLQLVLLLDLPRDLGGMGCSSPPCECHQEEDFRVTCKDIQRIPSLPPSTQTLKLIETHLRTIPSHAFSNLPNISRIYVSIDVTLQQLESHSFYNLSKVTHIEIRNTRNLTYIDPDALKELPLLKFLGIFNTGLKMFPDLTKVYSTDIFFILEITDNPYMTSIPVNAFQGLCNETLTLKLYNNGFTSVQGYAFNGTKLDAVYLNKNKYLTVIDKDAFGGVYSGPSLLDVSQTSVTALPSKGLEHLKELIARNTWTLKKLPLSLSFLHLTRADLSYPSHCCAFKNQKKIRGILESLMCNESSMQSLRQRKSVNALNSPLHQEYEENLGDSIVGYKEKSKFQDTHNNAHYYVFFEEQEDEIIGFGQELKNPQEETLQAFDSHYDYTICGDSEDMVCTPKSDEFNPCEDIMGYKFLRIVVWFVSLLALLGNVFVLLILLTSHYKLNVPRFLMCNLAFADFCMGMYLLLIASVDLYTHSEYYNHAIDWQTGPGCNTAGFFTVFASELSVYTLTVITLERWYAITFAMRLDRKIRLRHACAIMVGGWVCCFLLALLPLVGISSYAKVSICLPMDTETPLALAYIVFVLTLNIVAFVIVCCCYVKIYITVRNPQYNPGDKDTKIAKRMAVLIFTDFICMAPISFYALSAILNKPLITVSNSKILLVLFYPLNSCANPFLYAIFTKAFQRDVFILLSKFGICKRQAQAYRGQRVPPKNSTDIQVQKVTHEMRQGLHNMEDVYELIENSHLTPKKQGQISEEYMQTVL
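Read-out is FRET at 665 nm (cryptate excitation 337 nm) from a cryptate-tagged anti-cAMP antibody, competed by cell cAMP against cAMP-d2. Compounds are tested on freshly harvested TSHR cells challenged with 4nM TSH (EC80) for 2 hours at 37 deg C.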
VDR inhibitor = vitamin D3 receptor (human) inhibition; P11473; VDR-SRC2-3 peptide fluorescence polarization, 2 h; Potency, µM, without a hit: max response, negative = inhibition, actives largely listed as inhibitors; 400,000 tested, 0.93% active; AID 504847; also: potency is read from the fitted curve at half-maximal effect; % is scaled to controls: 0 for no effect and ±100 for the full control effect
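VDR–SRC2-3 interaction, FP format. Cmpds 23 nl via pintool, brief spin, 2 h ambient incubation.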
TSG101-PTAP inh = blocks PTAP/TSG101 interaction to inhibit HIV-1 budding. Q99816. Fluorescence polarization, FITC-PTAP peptide / Tsg101 binding. Potency, µM (top dose mostly 115 µM), for inactives: at the top dose activity change, negative = inhibition, usual class: inhibitors. 340,000 tested, under 10 active; active = well fitted inhibition curve with a large enough effect in the main read-out, with a control signal flat, not every such curve was filed as active; inconclusive = small, poorly fitted or top-dose-only effect, or effect the other way, or a change in a side signal; inactive = no such curve, though single readings can be large or run the other way; also: potency is read from the fitted curve at half-maximal effect; % of control where 0% means no effect
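Tsg101 binding domain (10 uM final) was mixed with compound and a FITC-labeled PTAP peptide (50 nM final) in HEPES pH 7.5 buffer with NaCl, Tween 20, EDTA and TCEP; fluorescence polarization was read after 20 min at r.t.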
TbPYK confirm = Trypanosoma brucei pyruvate kinase inhibition, cherry-pick confirmation | shares compounds with PLK1 PBD inh | recombinant TbPYK, Kinase-Glo ATP luminescence | Potency, µM (highest dose often 76.9 µM), without a hit: top-dose activity change, negative = inhibition, actives largely listed as inhibitors | 890 tested, 67% active | AID 720569; also: potency is read from the fitted curve at half-maximal effect; % is scaled to controls: 0 for no effect and ±100 for the full control effect; nearly all actives have a fitted effect of over 70% in size
TbPYK orthogonal = inhibits T. brucei pyruvate kinase in orthogonal ADP-Glo assay. shares compounds with PLK1 PBD inh. recombinant TbPYK, ADP-Glo luminescence, 60 min. Potency, µM (highest dose often 76.9 µM), for the others: top-dose activity change, negative = inhibition, hits mostly inhibitors. 890 tested, 62% active; also: potency is read from the fitted curve at half-maximal effect; % is scaled to controls: 0 for no effect and ±100 for the full control effect; nearly all actives have a fitted effect of over 75% in size
Active calls of the source: *; u = inconclusive; x = no result shown. The list is not random: actives were taken first. Their share in the collection is about 3.1%. Unless noted, calls follow the shape of the dose curve; as a rule, active = well fitted curve in the direction sought with a large enough effect; inconclusive = small, poorly fitted or top-dose-only effect, or another doubt; inactive = no such curve, though single readings can be large; an effect the other way counts as inactive or inconclusive.

SMILES | uPA surface inh | PLK1 PBD inh | TSHR antagonist | VDR inhibitor | TSG101-PTAP inh | TbPYK confirm | TbPYK orthogonal
CC1COCC(C)N1C1=C(Cl)C(=O)c2ccccc2C1=O (centres undefined) | -13% | 13µM* | x | u | -6% | u | u
COCCn1c(=O)c(C)nc2cnc(Nc3ccccc3)nc21 | x | x | x | 2% | x | x | x
O=C(CSc1ccc(-c2ccco2)nn1)c1ccccc1 | -2% | u | -4 | -30% | 1% | u | 32µM*
CN(C)c1ncc2nc(-c3cc(F)cc(F)c3)c(=O)n(Cc3ccc(F)cc3)c2n1 | x | x | x | 1% | x | x | x
O=c1c2sc3ccccc3c2[nH]c(=S)n1CCN1CCOCC1 | 3% | -12% | -2 | 6% | 0% | 4µM* | 5.6µM*
CCOc1ccc(NC(=O)CCc2c(C)nc3nc(-c4cc(OC)cc(OC)c4)nn3c2C)cc1 | x | x | x | 3% | x | x | x
CC(Nc1ccc(N2CCOCC2)cc1)C(=O)N1c2ccccc2CC1C (centres undefined) | 13% | 0% | -1 | -11% | -4% | 3.2µM* | 7.1µM*
Nc1ccc(S(=O)(=O)c2cc(O)c3ccccc3c2O)cc1 | 7% | 2.7µM* | x | u | -1% | 13µM* | 32µM*
CC(=O)OCCNc1cc(N2CCN(C)CC2)c2noc3c2c1C(=O)c1ccccc1-3 | -2% | 20% | -20 | u | u | 10µM* | u
Cc1ccc(CN(Cc2cccn2-c2nnc(N3CCCC3=O)s2)C(=O)Nc2cc(C)cc(C)c2)cc1 | x | x | x | -3% | x | x | x
COC(=O)c1c(NC(=O)CS(=O)(=O)c2ccc(C)cc2)sc2c1CCCC2 | x | x | x | 18% | x | x | x
CNC[C@H](O)c1cccc(O)c1 | -25% | -6% | -25 | 9% | -1% | x | x
COc1ccc2c(c1)C(=O)[C@@H](OC(=O)Nc1cc(OC)c(OC)c(OC)c1)[C@H](c1ccc(OC)c(Br)c1)O2 | x | x | x | -1% | x | x | x
Oc1[nH]c2ccc(Br)cc2c1N=NC(=S)N1CCOCC1 | u | -18% | -4 | -8% | -4% | 0.32µM* | 0.45µM*
CCOC(=O)c1ccc(NC(=O)c2sc3nc(N4CCOCC4)c4c(c3c2N)CCCC4)cc1 | 6% | -18% | 2 | 1% | 0% | u | u
CCOc1cc2sc(N3CCC(C(=O)Nc4ccc(CC)cc4)CC3)nc2cc1Br | x | x | x | -13% | x | x | x
Cc1ccc(S(=O)(=O)NN=CC=CC=NNS(=O)(=O)c2ccc(C)cc2)cc1 | x | u | x | x | x | 32µM* | 35µM*
Cc1ccc(OCc2cc(C(=O)N3CCCC(C)C3)no2)cn1 (centres undefined) | x | -13% | x | x | x | x | x
CCOc1ccc(-c2c(=O)n(O)c3ccccc3[n+]2[O-])cc1 | -11% | u | -7 | -6% | 2% | u | -15%
COc1ccccc1Cc1c(-c2ccco2)nc2c(C)cc(Br)cn12 | x | 12µM* | x | x | x | -14% | -26%
O=C(COc1ccccc1)Nc1ccccc1Oc1ccccc1 | -2% | 3% | 12 | -3% | -2% | x | x
O=c1[nH]c2ccc(Cl)cc2c(-c2ccccc2)c1SC(=S)N1CCOCC1 | 0% | 27µM* | -5 | 89µM* | -2% | 4.5µM* | 5.6µM*
COc1ccccc1CCn1cnc(Cc2ccccc2)c1C(C)C | x | -6% | x | x | x | x | x
COC(=O)c1ccc(Cn2cnc3c(N)ncnc32)cc1 | -5% | -7% | x | -2% | -1% | x | x
O=C(NCc1ccc(F)cc1)C1CCN(S(=O)(=O)c2ccc(N3CCCC3=O)cc2)CC1 | x | 4% | x | x | x | x | x

Source: PubChem
